Results on four compounds are retold here after PubChem BioAssay.

The nature of experiment [1]: rapamycin-like changes in RPL19A-GFP expression – cell-based, S. cerevisiae, multiplex flow cytometry, primary screen (AID 1862; in the data active = percent of DMSO control GFP below about 86%;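 note: lower values mimic rapamycin by blocking the RPL19A rise seen in DMSO cells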). Particulars: S. cerevisiae RPL19A-GFP strain, flow cytometry fluorescence, 3 h; at 10 µM; stronger effect = lower value. For orientation: In flow cytometry, cells or beads pass a laser one at a time.
A short description of experiment [2]: TOR pathway GLN3 branch reporter MEP2-GFP changes – S. cerevisiae, multiplex flow cytometry, primary screen (AID 1867;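 active = GFP response, as percent of the DMSO control, above the screen-wide mean plus 3 SD, about 139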;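 note: median GFP channel fluorescence of barcode-gated MEP2-GFP cells measured by flow cytometry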). The settings on record: S. cerevisiae MEP2-GFP strain, 3 h, at 10 µM, stronger effect = higher value.
Experiment [3] can be described thus: TOR pathway RTG branch CIT2 reporter changes – S. cerevisiae, GFP fusion, multiplex flow cytometry, primary screen (AID 1870;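 active = percent response above a set limit, the screen-wide mean plus 3 SD, cut at about 130% in these data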;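 note: barcoded CIT2-GFP strain pooled with four other GFP strains with rapamycin as positive control; median GFP fluorescence per well over plate mean of DMSO wells so 100% = DMSO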). The settings on record: S. cerevisiae CIT2-GFP expression, 3 h, at 10 µM, stronger effect = higher value.
Experiment [4] in a line: TOR pathway LAP4-GFP level changes – S. cerevisiae, multiplex flow cytometry, primary screen (AID 1873;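 active = GFP signal, as percent of the solvent control, above the screen mean plus 3 SD, about 149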). Particulars: S. cerevisiae LAP4-GFP expression, 3 h, at 10 µM, stronger effect = higher value.
The nature of experiment [5]: reduced mouse 2C T cell binding to pMHC/ICAM-1 vesicles – MLPCN validation set, flow cytometry, LFA-1/ICAM-1 modulator project, pilot screen (AID 2523;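 active = response below a set limit, under 55% cells CD8-positive and vesicle-bound, and CD8 cells' 90th-percentile brightness under 279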;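 for vesicle binding response: mean PE anti-B7-1 fluorescence of CD8+ cells relative to row control; 100% = QL9-loaded vesicles with DMSO vehicle in the same plate row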). Particulars: 2C mouse CD8+ T cells, at 7 µM, stronger effect = lower value; double positive events: measured here: CD8+/vesicle+ event percentage.
Experiment [6] deals with Integrin beta-1 (Homo sapiens) + Integrin alpha-4 (Homo sapiens) (UniProt P13612+P05556). In words: alpha4beta1 integrin LIBS antibody binding reduction – U937 cells, HUTS-21 mAb, flow cytometry, validation set, VLA-4 allosteric modulator project, pilot screen (AID 2674;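 active = inhibition above 50%, about 3 SD of the validation set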;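 note: antibody binding induced by the VLA-4 ligand LDV present at three times its Kd; 0% = LDV ligand with antibody and no compound and 100% = antibody without LDV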). The settings on record: HUTS-21 LIBS mAb binding, at 6.7 µM, stronger effect = higher value.
Experiment [7] addresses Beta-adrenergic receptor kinase 1 (Homo sapiens) (UniProt P25098). In words: GRK2 binders displacing RNA aptamer, biochemical, validation, human GRK2, bead flow cytometry (AID 488806;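 active = aptamer binding inhibition above 30%, about 3 SD of noise from non-fluorescent compounds; inactive = inhibition at or below 30%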). Particulars: bead-bound GRK2, FAM-aptamer displacement, at 10 µM, stronger effect = higher value.
For experiment [8], the target named is AP-2 complex subunit beta (Homo sapiens) (UniProt P63010). Briefly: beta-arrestin/AP2 interaction blockers – biochemical, validation set, GST-AP2 beads, flow cytometry, pilot screen (AID 504541;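 active = inhibition above 54%, about 3 SD of non-fluorescent compounds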;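 note: AP2 carries R879A mutation and is captured from E. coli lysate; bead-bound FITC arrestin peptide fluorescence measuring arrestin peptide binding to AP2; 0% = DMSO wells and 100% = excess unlabeled arrestin peptide control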). The settings on record: FITC arrestin peptide, at 10 µM, stronger effect = higher value.
Chain of AP-2 complex subunit beta (Homo sapiens) (P63010 whole entry, looked up, one chain of several): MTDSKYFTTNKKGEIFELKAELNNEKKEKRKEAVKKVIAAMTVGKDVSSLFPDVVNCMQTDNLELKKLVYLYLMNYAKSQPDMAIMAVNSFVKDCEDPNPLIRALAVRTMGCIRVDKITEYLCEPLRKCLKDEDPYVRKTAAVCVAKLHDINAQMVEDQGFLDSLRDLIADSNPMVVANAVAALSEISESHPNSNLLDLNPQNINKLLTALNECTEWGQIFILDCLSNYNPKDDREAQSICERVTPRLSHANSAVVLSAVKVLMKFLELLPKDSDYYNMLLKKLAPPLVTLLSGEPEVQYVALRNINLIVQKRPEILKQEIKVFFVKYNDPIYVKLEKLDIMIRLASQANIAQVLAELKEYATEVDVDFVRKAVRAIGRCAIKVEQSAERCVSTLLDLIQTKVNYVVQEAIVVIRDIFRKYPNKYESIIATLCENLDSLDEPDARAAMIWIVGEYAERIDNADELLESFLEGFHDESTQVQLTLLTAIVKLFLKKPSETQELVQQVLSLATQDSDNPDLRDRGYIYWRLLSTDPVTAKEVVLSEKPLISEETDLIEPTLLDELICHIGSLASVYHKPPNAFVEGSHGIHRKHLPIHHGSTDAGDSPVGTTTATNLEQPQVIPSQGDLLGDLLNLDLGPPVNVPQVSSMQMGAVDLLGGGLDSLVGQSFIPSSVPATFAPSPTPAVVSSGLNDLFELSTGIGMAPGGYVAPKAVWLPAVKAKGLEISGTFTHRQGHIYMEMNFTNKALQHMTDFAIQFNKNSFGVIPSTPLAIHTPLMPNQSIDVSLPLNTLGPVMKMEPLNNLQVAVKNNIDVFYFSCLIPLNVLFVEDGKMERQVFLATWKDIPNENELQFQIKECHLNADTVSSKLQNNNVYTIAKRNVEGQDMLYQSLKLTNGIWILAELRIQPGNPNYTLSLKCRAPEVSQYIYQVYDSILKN
Experiment [9] is described as follows: cytosolic pH regulators acting via V-ATPase – S. cerevisiae, pHLuorin, HTS validation (AID 504600; in the data active = response above about 15%;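 note: plate controls were DMSO for no effect and reference compound for full effect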). Particulars: V-ATPase proton transport, at 10 µM, stronger effect = higher value.
In experiment [10] the test system is anti-desmoglein-3 scFv antibody binding to human DSG3. In words: blockers of pathogenic pemphigus antibody–desmoglein-3 binding – biochemical, validation compound set, bead-based, flow cytometry, pilot screen (AID 588368;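 active = binding below the plate cutoff, the plate median minus 3 SD, with a reading above zero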;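 note: signal is the median channel fluorescence of bead-bound GFP antibody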). Particulars: Protein G beads, DSG3-Fc, scFv-GFP binding, at 10 µM, stronger effect = lower value.
Experiment [11] deals with Botulinum neurotoxin type F light chain protease (Clostridium botulinum). Briefly: Clostridium botulinum type F light chain protease inhibitors, microsphere substrate cleavage, validation (AID 588459). Particulars: multiplex microsphere protease substrate cleavage assay, flow cytometry; at 10 µM; stronger effect = higher value.
The target of experiment [12] is Botulinum neurotoxin type A (Clostridium botulinum) (UniProt P0DPI0). Briefly: BoNT/A light chain protease inhibitors, biochemical, multiplex microsphere flow cytometry, validation set (AID 588460). Particulars: at 10 µM, stronger effect = higher value.
Chain of Botulinum neurotoxin type A (Clostridium botulinum) (P0DPI0 whole entry, looked up): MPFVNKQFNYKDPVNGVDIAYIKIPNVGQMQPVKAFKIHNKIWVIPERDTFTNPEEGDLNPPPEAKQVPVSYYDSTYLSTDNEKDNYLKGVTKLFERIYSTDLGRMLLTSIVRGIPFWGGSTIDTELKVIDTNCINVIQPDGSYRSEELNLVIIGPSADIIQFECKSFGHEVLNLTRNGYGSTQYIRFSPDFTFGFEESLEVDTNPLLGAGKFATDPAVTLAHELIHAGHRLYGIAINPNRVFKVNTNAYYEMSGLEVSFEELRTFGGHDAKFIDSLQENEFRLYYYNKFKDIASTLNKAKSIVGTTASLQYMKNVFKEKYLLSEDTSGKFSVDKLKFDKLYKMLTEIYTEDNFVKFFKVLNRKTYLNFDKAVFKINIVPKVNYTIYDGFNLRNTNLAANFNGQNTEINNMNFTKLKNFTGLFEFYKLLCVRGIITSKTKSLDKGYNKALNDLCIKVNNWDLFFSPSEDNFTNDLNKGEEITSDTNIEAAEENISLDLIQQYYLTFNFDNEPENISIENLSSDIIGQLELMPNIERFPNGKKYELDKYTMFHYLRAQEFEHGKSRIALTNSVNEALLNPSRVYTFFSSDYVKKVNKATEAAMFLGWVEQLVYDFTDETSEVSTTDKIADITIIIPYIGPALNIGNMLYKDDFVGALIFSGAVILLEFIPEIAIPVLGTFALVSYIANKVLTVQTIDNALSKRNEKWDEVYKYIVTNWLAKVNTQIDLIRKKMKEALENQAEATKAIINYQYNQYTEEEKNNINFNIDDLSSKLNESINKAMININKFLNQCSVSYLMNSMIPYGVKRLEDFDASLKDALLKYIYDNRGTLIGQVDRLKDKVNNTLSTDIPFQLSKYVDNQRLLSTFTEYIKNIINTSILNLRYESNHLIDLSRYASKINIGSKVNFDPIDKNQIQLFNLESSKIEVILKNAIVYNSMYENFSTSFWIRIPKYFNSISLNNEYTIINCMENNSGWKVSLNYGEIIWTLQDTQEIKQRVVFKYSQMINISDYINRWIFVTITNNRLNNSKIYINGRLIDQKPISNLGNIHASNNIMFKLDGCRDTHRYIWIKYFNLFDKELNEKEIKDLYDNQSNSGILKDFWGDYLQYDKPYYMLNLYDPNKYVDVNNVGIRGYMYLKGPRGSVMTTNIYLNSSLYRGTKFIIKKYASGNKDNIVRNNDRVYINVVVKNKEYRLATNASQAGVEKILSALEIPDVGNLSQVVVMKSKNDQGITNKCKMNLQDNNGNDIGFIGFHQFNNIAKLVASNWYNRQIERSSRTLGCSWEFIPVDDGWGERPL
Experiment [13] has as its target Lethal factor (Bacillus anthracis) (UniProt P15917). Briefly: Bacillus anthracis lethal factor inhibition, microsphere flow cytometry protease assay, validation at 10 µM (AID 588461). Particulars: multiplex microsphere protease cleavage assay, stronger effect = higher value.
A short description of experiment [14]: Nile Red efflux blockade in pump-expressing yeast – validation compound set, multiplex, phenotypic, pilot screen (AID 588506;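 active = efflux inhibition above 0.42, the validation set average plus 4 SD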;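 note: Nile Red retained in cells so higher fluorescence means more efflux inhibition; 0 = negative control wells and 1 = enniatin B 25 µM full block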). Particulars: S. cerevisiae pump-expressing triplex, Nile Red efflux flow cytometry; at 10 µM; stronger effect = higher value.
Experiment [15] addresses ATP-binding cassette sub-family B member 6 (Homo sapiens) (UniProt Q9NP58). In words: blockers of ABCB6-driven porphyrin uptake – K562-ABCB6 cells, flow cytometry, validation set, pilot screen (AID 588550;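 active = inhibition above the screen-wide mean plus 3 SD, about 51%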;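 note: 0% = DMSO wells and 100% = benzethonium chloride 70 µM positive control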). Particulars: K562-ABCB6 porphyrin accumulation, 1 h, at 10 µM, stronger effect = higher value.
Experiment [16] is described as follows: AML differentiation inducers, ER-HoxA9 marrow cells – cell-based, GFP/MAC1 double positive, flow cytometry, validation set, primary screen (AID 588685;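 active = differentiation response of at least 50%, scaled between solvent and reference control, from cells with both markers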;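 note: compound exposure lasts four days before antibody staining and flow analysis; 0% = DMSO wells and 100% = 5 µM fulvestrant positive control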). Particulars: stronger effect = higher value.
Experiment [17] in a line: calorie-restriction mimetic ROS inhibitors, yeast – validation compound set, pilot screen (AID 2706;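 active = superoxide response below 65% of plate, a cut near 3 SD across the whole screen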;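 note: yeast exposed to compound for one week at 30 degrees C before staining; 100% = mean of all compound wells on the same plate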). Particulars: S. cerevisiae aging, superoxide DHE fluorescence; at 10 µM; stronger effect = lower value.

Molecules are shown by their SMILES. Records with an inconclusive call do not appear. The source made the active and inactive calls. Unless noted, the rule behind the calls is not given here.

Chain of Beta-adrenergic receptor kinase 1 (Homo sapiens) (P25098 whole entry, looked up): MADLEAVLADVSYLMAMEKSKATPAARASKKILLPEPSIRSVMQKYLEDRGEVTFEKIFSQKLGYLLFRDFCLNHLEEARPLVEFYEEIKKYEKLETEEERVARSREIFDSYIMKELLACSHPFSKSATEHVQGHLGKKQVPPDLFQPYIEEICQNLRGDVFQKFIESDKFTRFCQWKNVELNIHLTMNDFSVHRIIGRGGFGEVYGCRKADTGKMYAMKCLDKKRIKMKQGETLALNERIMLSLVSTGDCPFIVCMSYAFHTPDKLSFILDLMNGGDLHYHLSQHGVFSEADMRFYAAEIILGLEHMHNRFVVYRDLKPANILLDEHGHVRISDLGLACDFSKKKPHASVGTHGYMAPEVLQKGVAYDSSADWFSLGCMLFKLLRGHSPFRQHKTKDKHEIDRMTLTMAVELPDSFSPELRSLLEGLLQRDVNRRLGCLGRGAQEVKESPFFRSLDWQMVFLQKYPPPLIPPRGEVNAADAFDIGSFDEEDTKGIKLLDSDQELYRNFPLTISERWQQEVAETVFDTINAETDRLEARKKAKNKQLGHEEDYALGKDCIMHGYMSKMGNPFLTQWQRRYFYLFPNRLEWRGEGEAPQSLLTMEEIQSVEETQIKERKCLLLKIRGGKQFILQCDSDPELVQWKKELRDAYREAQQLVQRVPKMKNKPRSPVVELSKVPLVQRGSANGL
Chain of Lethal factor (Bacillus anthracis) (P15917 whole entry, looked up): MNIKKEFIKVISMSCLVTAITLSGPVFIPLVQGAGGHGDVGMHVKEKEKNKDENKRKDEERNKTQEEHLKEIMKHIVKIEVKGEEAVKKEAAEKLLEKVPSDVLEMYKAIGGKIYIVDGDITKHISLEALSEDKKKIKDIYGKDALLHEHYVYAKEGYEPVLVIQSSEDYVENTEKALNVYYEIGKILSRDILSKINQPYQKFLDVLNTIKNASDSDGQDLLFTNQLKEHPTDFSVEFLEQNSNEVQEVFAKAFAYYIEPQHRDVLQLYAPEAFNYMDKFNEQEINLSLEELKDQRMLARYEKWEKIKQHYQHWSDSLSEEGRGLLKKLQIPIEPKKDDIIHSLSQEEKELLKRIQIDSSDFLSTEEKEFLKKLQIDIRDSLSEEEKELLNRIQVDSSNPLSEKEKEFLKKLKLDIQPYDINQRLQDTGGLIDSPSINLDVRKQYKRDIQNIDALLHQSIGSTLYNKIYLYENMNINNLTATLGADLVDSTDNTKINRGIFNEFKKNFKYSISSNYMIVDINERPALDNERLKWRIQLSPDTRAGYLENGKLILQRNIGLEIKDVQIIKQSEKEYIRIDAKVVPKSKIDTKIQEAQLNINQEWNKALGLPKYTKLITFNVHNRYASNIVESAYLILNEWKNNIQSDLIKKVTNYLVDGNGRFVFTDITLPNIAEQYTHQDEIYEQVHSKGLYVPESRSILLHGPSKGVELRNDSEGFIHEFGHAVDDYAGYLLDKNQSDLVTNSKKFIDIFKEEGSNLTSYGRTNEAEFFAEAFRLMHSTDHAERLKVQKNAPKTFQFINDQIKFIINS
Chain of ATP-binding cassette sub-family B member 6 (Homo sapiens) (Q9NP58 whole entry, looked up): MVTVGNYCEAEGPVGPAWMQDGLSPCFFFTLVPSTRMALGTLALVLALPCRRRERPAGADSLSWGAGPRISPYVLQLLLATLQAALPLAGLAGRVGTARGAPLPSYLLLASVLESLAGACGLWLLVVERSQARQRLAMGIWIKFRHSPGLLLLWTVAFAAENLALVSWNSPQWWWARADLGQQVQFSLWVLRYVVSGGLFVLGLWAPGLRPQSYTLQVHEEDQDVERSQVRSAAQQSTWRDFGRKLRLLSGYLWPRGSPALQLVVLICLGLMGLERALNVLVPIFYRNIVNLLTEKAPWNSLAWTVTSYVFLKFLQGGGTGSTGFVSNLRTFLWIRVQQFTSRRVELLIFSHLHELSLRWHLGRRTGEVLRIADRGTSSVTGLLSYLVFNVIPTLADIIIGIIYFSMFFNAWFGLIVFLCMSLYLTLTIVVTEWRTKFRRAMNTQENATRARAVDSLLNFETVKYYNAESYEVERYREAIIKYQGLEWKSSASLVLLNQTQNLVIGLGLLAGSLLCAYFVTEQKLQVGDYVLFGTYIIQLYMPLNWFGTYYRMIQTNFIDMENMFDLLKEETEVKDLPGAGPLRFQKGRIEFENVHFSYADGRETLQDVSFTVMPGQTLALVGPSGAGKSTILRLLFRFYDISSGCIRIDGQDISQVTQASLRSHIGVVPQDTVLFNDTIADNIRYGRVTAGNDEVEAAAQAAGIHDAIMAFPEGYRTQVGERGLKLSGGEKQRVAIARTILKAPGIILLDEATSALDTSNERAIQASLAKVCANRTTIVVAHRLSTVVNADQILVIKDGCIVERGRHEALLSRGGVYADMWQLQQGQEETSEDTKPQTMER

With `COc1ccc2c(c1)CC1(CN2C)C(=O)NC(=O)N(CCc2ccccc2)C1=O` (stereo not given), the percent of DMSO control GFP in [1] is 101% (inactive). Moreover, the GFP response vs DMSO in [2] is 98.3% (inactive); in [4], 88.1% (inactive). Moreover, the percent response of DMSO control in [3] is 96.6% (inactive). The same compound registered a double positive events in experiment [5] of 65.8%. Further, the vesicle binding response in experiment [5] was 263% (inactive). In addition, the inhibition in [6] is -3.57% (inactive); in experiment [8], -4.29% (inactive); in experiment [11], 3.8% (inactive); in [12], 1.1% (inactive); in experiment [13] it was -1.5% (inactive); in [15] it was 27% (inactive). In addition, in [7], the aptamer binding inhibition was -3% (inactive). For the same compound, the response in experiment [9] is 1.95% (inactive). Moreover, the binding (% of control) in experiment [10] was 104% (inactive). In addition, in [14], the efflux inhibition (fraction of control) was -0.07 (inactive). The differentiation response in [16] was 27.6% (inactive).
Take `[N-]=[N+]=NC1C[C@H](n2ccc(=O)[nH]c2=O)O[C@@H]1CO` (stereo not given in full): in experiment [1], the percent of DMSO control GFP is 101% (inactive). In addition, the GFP response vs DMSO in experiment [2] is 99.9% (inactive); in experiment [4], 101% (inactive). Moreover, the percent response of DMSO control in experiment [3] was 106% (inactive). The double positive events in experiment [5] came to 56.5%. Besides, in [5], the vesicle binding response was 185% (inactive). The inhibition in [6] is 9.09% (inactive); in experiment [8], 42% (inactive); in [11], 0.8% (inactive); in [12] it was -1.5% (inactive); in experiment [13] it was -5.9% (inactive); in [15], 6% (inactive). In experiment [17], the superoxide response (% of plate) is 97.1% (inactive). In experiment [7], the aptamer binding inhibition was -2% (inactive). Moreover, the response in experiment [9] is -3.04% (inactive). For the same compound, in experiment [10], the binding (% of control) was 97.7% (inactive). The efflux inhibition (fraction of control) in experiment [14] was 0.03 (inactive). Further, the differentiation response in [16] was -21.2% (inactive).
Turning to `CC(Cc1ccccc1)NCC(=O)Nc1cc(N(C)C)nc2ccccc12` (stereo not given), the percent of DMSO control GFP in experiment [1] is 101% (inactive). Moreover, the GFP response vs DMSO in experiment [2] was 107% (inactive); in experiment [4], 105% (inactive). Further, the percent response of DMSO control in experiment [3] was 93.9% (inactive). This compound also yielded a double positive events in experiment [5] of 52.9%. In experiment [5], the vesicle binding response was 191% (inactive). Besides, the inhibition in [6] was -40.4% (inactive); in experiment [8] it was -8.4% (inactive); in experiment [11], 11.6% (inactive); in [12] it was 6.4% (inactive); in [13], 0.6% (inactive); in [15], 8% (inactive). Moreover, the superoxide response (% of plate) in experiment [17] is 93.7% (inactive). In addition, in [7], the aptamer binding inhibition was 5% (inactive). For the same compound, in experiment [9], the response is -1.24% (inactive). In experiment [10], the binding (% of control) is 99.3% (inactive). In [14], the efflux inhibition (fraction of control) is -0.31 (inactive). For the same compound, in [16], the differentiation response was -18% (inactive).
For the compound `CCN(CC)C(=O)N[C@H]1C[C@@H]2c3cccc4[nH]cc(c34)C[C@H]2N(C)C1`, the percent of DMSO control GFP in [1] was 101% (inactive). The figures for the GFP response vs DMSO in experiment [2] and in experiment [4] were 107% (inactive) and 94% (inactive), respectively. In addition, the percent response of DMSO control in experiment [3] is 101% (inactive). This compound displayed a double positive events in experiment [5] of 62.5%. Moreover, the vesicle binding response in experiment [5] is 197% (inactive). For the same compound, the inhibition in [6] is -11.9% (inactive); in experiment [8], 28.7% (inactive); in experiment [11] it was -2.6% (inactive); in experiment [12], -1.3% (inactive); in [13], -36% (inactive); in [15] it was -252% (inactive). Moreover, the aptamer binding inhibition in [7] is -2% (inactive). The response in experiment [9] is -1.97% (inactive). The binding (% of control) in experiment [10] was 101% (inactive). The efflux inhibition (fraction of control) in experiment [14] is 0.36 (inactive). Moreover, the differentiation response in experiment [16] is 21.8% (inactive).

As usually defined, the inhibition is the drop in the measured response relative to a control, in per cent.
